Here are results for 109 compounds from PubChem BioAssay AID2551 (National Center for Advancing Translational Sciences (NCATS), 2010).

Each structure is given as a SMILES string. The whole screen tested about 310,000 compounds, of which about 17,000 (5.5%) were called active. A call without a number means that no potency is given here. Another 11% or so got no clear call; they are omitted. The full list was thinned out, with actives kept by preference. Unmarked numbers belong to inactive results. Calls come from the whole dose curve; as a rule, active = well fitted inhibition curve with a large enough effect; inconclusive = small, poorly fitted or top-dose-only effect, or effect the other way; inactive = no such curve, though single readings can be large or run the other way.
Potency is the fitted concentration of half-maximal effect.

The target of the assay is Nuclear receptor ROR-gamma (Mus musculus) (UniProt P51450). As to the kind of experiment: qHTS for inhibitors of ROR gamma transcriptional activity. Note: nearly all actives have a fitted effect of over 60% in size. The note with it: Drosophila S2 Gal4-RORgamma UAS-luciferase reporter, 20 h; series mostly up to 53.6 µM. The method, boiled down: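 Using a luciferase readout, inhibitors were identified by reduced reporter activity in Drosophila cells coexpressing a copper-inducible Gal4–ROR gamma fusion and UAS-driven Photinus luciferase, incubated 20 hr after 700 uM copper sulfate.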
Nuclear receptor ROR-gamma (Mus musculus), sequence (P51450 whole entry, looked up, the tested form may be a part): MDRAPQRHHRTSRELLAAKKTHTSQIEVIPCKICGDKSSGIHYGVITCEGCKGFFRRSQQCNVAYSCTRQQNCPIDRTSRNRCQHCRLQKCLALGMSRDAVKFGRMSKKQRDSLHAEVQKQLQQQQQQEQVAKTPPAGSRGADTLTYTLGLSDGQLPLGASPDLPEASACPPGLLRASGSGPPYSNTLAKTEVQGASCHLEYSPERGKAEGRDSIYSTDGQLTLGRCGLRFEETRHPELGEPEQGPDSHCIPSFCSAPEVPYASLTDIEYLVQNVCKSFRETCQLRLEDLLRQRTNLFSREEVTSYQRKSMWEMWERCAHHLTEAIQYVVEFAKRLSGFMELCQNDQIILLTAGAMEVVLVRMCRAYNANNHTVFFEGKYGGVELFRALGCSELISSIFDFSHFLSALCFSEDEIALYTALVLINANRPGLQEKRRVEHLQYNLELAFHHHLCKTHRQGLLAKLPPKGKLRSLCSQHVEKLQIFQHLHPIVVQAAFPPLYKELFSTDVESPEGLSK
(In general: qHTS replaces the single test concentration by a dilution series.)
On to `CCOc1ccc(-n2c(SCC(=O)Nc3ccc(OC)cc3)nc3sc4c(c3c2=O)CCN(C)C4)cc1`, for which the Potency result is “inactive”.
Same read-out and setting: next, `CCc1nnc(NC(=O)c2ccc(S(=O)(=O)NC3CCCCC3)cc2)s1`: “inactive”; `CC1(C)Cc2c(sc(NC(=O)C(=O)NCC3CCCO3)c2C(=O)O)CO1` (centres undefined): “inactive”.
`O=C(Cc1ccc(Br)cc1)NCCN1CCOCC1`: the Potency entry is “inactive”.
In the case of `COc1cc(NC(=S)N2CCCC(C)C2)c(OC)cc1Cl` (centres undefined), the Potency is 12.6 µM (active).
Still for that read-out and setting: next, `COc1cccc(NC(=O)[C@H](Cc2c[nH]c3ccccc23)NC(=O)[C@@H]2Cc3ccccc3CN2)c1`: “inactive”.
Same read-out and setting: next, `Cc1cc2[nH]ncc2cc1NC(=S)NC(=O)c1ccccc1`: “inactive”; `CCOC(=O)C1=C(c2ccccc2)NC(=S)NC1c1ccc(Cl)cc1` (centres undefined): 7.94 µM (active).
Same read-out and setting: next, `Cc1ccc(NC(=O)NNC(=O)c2sccc2-n2cccc2)cc1`: “inactive”; `CCC(=O)Nc1ccc(C(=O)NNC(=O)c2ccc(Cl)cc2)cc1`: “inactive”; `O=C(NCCOCc1ccc(Cl)cc1)c1ncn[nH]1`: “inactive”.
As for `CCN(CC)S(=O)(=O)c1cccc(-c2n[nH]c(=S)n2/N=C/c2ccc(C(=O)OC)cc2)c1`, the Potency result was “inactive”.
Still for that read-out and setting: next, `COc1ccccc1N(CC(=O)Nc1ccccc1C(=O)N1CCCC1)S(C)(=O)=O`: “inactive”; `C=CCOc1ccc(/C=N/n2cncn2)cc1OC`: “inactive”; `O=C(NCCCN1CCOCC1)c1cc(-c2ccc(Cl)cc2)on1`: 11.2 µM (active).
On the same count and under the same terms, the result for `Cc1ccc2oc(C(=O)N3CCN(C)C[C@@H]3C(C)C)c(C)c2c1` reads “inactive”.
With `CS(=O)(=O)N(CC(=O)N1CCN(Cc2ccccc2)CC1)c1ccc2c(c1)OCCO2`, the Potency result was “inactive”.
Still for that read-out and setting: the result for `COc1ccc(-c2nnc(NC(=O)CS(=O)(=O)c3ccc(Cl)cc3)o2)c(OC)c1` reads 17.8 µM (active); that for `O=C(NCc1ccccc1)c1onc(CSc2nc3ccccc3[nH]2)c1C(=O)NCc1ccccc1`, “inactive”.
In the case of `CCOc1cc(NC(=O)c2ccccc2C(=O)O)c(OCC)cc1NC(=O)c1ccccc1F`, the activity change, negative = inhibition was 19.6% [at 1.91 µM].
With `Cc1c2c(nc3ccccc13)-c1cccc(=O)n1C2`, the Potency is 8.91 µM (active).
In the case of `COCCCNC(=O)/C(C#N)=C/c1c(N2CCCCCC2)nc2ccccn2c1=O`, the Potency result was “inactive”.
On the same count and under the same terms, next, `Oc1cccc(C2c3[nH]c4ccccc4c3CCN2Cc2cnn(-c3ccccc3)c2)c1` (centres undefined): “inactive”.
On the same count and under the same terms, next, `Cc1ccc(NC(=S)NC2CCCC2)cc1`: 3.55 µM (active).
Take `COc1cccc(OC)c1C(=O)NC(=S)Nc1ccc(N2CCOCC2)c(Cl)c1`: the Potency was 8.91 µM (active).
Still for that read-out and setting: next, `COc1ccc(-c2cn3ccsc3n2)cc1`: “inactive”.
For the compound `CCN1CCCC1CNC(=O)c1cc2cc(OC)c(OC)cc2[nH]1` (centres undefined), the Potency entry was “inactive”.
`Cc1nnc(NC(=O)/C=C/c2ccco2)s1`: the Potency result was “inactive”.
The same measure, in the same setting: the result for `CCN(CC)S(=O)(=O)c1ccc(N2CCN(C)CC2)c(NC(=O)Nc2ccccc2F)c1` reads “inactive”; that for `O=C(O)CCn1c(O)c(C=C2N=c3ccccc3=N2)sc1=S`, 0.794 µM (active); that for `CCN(CC)S(=O)(=O)c1ccc(-c2cn3ccc(C)cc3n2)cc1`, “inactive”.
Regarding `CCc1nnc(NC(=O)CSCc2cc(=O)n3cc(C)sc3n2)s1`, the Potency result was “inactive”.
Same read-out and setting: the result for `O=C(N/N=C/c1c[nH]c2ccccc12)c1ccccc1O` reads 5.62 µM (active).
Same read-out and setting: next, `O=C(Nc1ccccc1N1CCCC1)c1ccc2ccccc2c1`: “inactive”.
The same measure, in the same setting: the result for `Oc1c(CN2CCN(c3ccc(F)cc3)CC2)cc(Cl)c2cccnc12` reads 0.562 µM (active).
`Cn1c(=O)cc(OCC(=O)N2CCN(c3ccccc3F)CC2)c2ccccc21`: the Potency result is “inactive”.
The same measure, in the same setting: the result for `Cc1noc(C)c1C(=O)N1CCOCC1` reads “inactive”.
The same measure, in the same setting: the result for `CCc1cccc(CC)c1NC(=S)NCc1ccc2[nH]c(C)cc2c1` reads 2.51 µM (active); that for `CCOC(=O)C1(Cc2ccccc2C)CCCN(C(=O)CN2C(=O)CSC2=O)C1` (centres undefined), “inactive”; that for `CCOC(=O)N1CCN(Cc2nc(Cc3cccc(C(F)(F)F)c3)no2)CC1`, “inactive”.
`CCCn1c(=O)c(C(=O)Nc2cc(C)ccn2)c(O)c2ccccc21`: the Potency entry is “inactive”.
Still for that read-out and setting: next, `Cc1cc(N/N=C\c2ccc(Br)cc2)nc(-n2nc(C)cc2C)n1`: 0.1 µM (active); `Clc1nc(NC2CCCC2)nc(N2CCOCC2)n1`: “inactive”.
Consider `O=C(O)c1ccccc1C(=O)NC1=NN(c2ccccc2)CC1`, for which the Potency result was “inactive”.
Same read-out and setting: the result for `CCOc1ccc(-n2c(O)c(/C=N/Nc3nnc(C)c(=O)[nH]3)c3ccccc3c2=O)cc1` reads “inactive”.
The same measure, in the same setting: the result for `CC(C)n1c(=O)[nH]c2cc(C(=O)Nc3ccccc3)ccc21` reads 7.94 µM (active); that for `CC1CCN(C(=O)c2ccc3c(=O)n4c(nc3c2)CCCCC4)CC1`, “inactive”; that for `O=c1c(-c2ccc(F)cc2)nc2cnc(N3CCNCC3)nc2n1Cc1cccs1`, “inactive”.
On the same count and under the same terms, next, `Cc1ccc(OCCOc2cccc(/C=N/NC(N)=O)c2)cc1`: “inactive”; `Cc1cccc(C(=O)Nc2ccc(C(=O)N/N=C/c3cccc(C)n3)cc2)c1`: “inactive”.
As to `O=C(Nn1cnnc1)c1cc(Cl)ccc1Cl`, the Potency result was “inactive”.
For the compound `CCN1C(=NCc2ccc(OC)cc2)N[C@@H](CCc2ccccc2)[C@H](C(=O)NCc2ccc(OC)cc2)[C@H]1C`, the Potency result was “inactive”.
The same measure, in the same setting: the result for `O=C(N/N=C/c1ccccn1)c1ccc(S(=O)(=O)N2CCCCCC2)cc1` reads “inactive”.
On the same count and under the same terms, the result for `COc1ccc(CN2CCCC(N3CCc4ccccc4C3)C2)c(O)c1` (centres undefined) reads “inactive”; that for `CCCOC(=O)Nc1sc2c(c1C(=O)OCC)CCC2`, “inactive”; that for `COc1cc(SC)ccc1C(=O)Nc1nc(C)cs1`, 1.26 µM (active).
`Cc1ccnc(NS(=O)(=O)c2ccc(NC(=O)c3oc4ccccc4c3C)cc2)n1`: the Potency result is “inactive”.
Still for that read-out and setting: the result for `COc1ccc(NC(=O)N2CCCC(C(=O)Nc3ccccc3OC)C2)cc1` (centres undefined) reads “inactive”.
Still for that read-out and setting: next, `CC(C)(C)n1nnnc1C(c1ccc2ncccc2c1)N1CCSCC1` (centres undefined): 10 µM (active); `Cc1c(Cl)cccc1NC(=O)NCc1ccc(C)n1C`: “inactive”.
With `Oc1ccc(Br)cc1/C=N/Nc1ccccn1`, the Potency is 5.62 µM (active).
On the same count and under the same terms, next, `CCc1nc(N2CCN(C(C)=O)CC2)c2c3c(sc2n1)CCCC3`: “inactive”; `CN1CCN(C(=O)CCc2nc(-c3ccc(Cl)cc3)no2)CC1`: “inactive”.
`Cc1cc(C)c(C(=O)CSc2nc(C)cc(=O)[nH]2)c(C)c1`: the Potency result was “inactive”.
For `CCCn1c(C(Cc2ccccc2)NC(=O)COC)nc2ccccc21` (centres undefined), the Potency result was “inactive”.
The same measure, in the same setting: next, `COc1cc(NS(=O)(=O)c2ccc(NC(=S)NC(=O)c3ccc(Br)cc3)cc2)ncn1`: “inactive”; `Cc1cccc(N(C(=O)Cn2nnc(-c3ccc(C)o3)n2)C(C(=O)NC2CCCC2)c2ccncc2)c1` (centres undefined): “inactive”.
On to `O=c1c2cc(Br)ccc2nc(-c2cccc(Cl)c2)n1O`, for which the Potency is 12.6 µM (active).
As to `Cc1nccn1CC(=O)N/N=C/c1ccc(O)c(O)c1`, the Potency result was “inactive”.
The same measure, in the same setting: next, `Cc1snc(SCc2c(F)cccc2Cl)c1C#N`: “inactive”.
Still for that read-out and setting: next, `COCCN(C(=S)Nc1ccccc1OC)C1CCN(C(C)C)CC1`: “inactive”; `Cc1cccc(C(=O)NC(=S)N(C)C2CCCCC2)c1`: 1.78 µM (active).
In the case of `COc1ccc(/C=C(/NC(=O)c2ccccc2)C(=O)Nc2cccc(C(=O)O)c2)cc1`, the Potency result was “inactive”.
Consider `COc1ccc(C2c3[nH]c4ccccc4c3CCN2CCCn2cccn2)cc1C` (centres undefined), for which the Potency result was “inactive”.
`CC(C)c1ccc(NC(=O)NC2CCCCC2)cc1`: the Potency entry was “inactive”.
The same measure, in the same setting: next, `CC(C)(c1ccccc1)c1ccc(OCCN2CCCC2)cc1`: “inactive”; `CN(C)c1nc(NN)nc(Nc2ccc(F)cc2)n1`: 7.94 µM (active).
As to `CC(CC(=O)Nc1ccc(F)cc1F)S(=O)(=O)c1ccc2c(c1)NC(=O)CO2` (centres undefined), the Potency result is “inactive”.
`CCn1c(C)c(C)c2cc(C(=O)N3CCN(c4cccc(C)c4C)CC3)ccc21`: the Potency result is “inactive”.
On the same count and under the same terms, the result for `CN=C1S/C(=C\c2c(OC)cc(OC)cc2OC)C(=O)N1C` reads “inactive”; that for `Cc1c(C)c(C)c2[nH]c(=S)[nH]c2c1C`, 2.82 µM (active); that for `Fc1cc(Br)ccc1NC(=S)Nc1cccnc1`, “inactive”.
The same measure, in the same setting: next, `COc1ccc(N2C(=O)C3CCCN3C2c2cccc(OC)c2)cc1` (centres undefined): “inactive”; `CSc1nnc2ccc(-c3ccc(C)cc3)nn12`: “inactive”; `O=C(Nc1ccccc1N1CCCCC1)c1cccc(F)c1`: “inactive”.
As for `Cc1ccc(C(=O)NC2CCN(C(=O)Nc3ccc(F)cc3)CC2)cc1`, the Potency result is “inactive”.
Same read-out and setting: next, `CC(=O)Nc1ccc(NC(=O)C2CCCN(S(=O)(=O)c3ccc(Cl)cc3)C2)cc1` (centres undefined): “inactive”; `COc1ccc(C(C)NC(=O)C23CC4CC(CC(C4)C2)C3)cc1` (centres undefined): “inactive”; `CC(=O)N1CCCc2cc(S(=O)(=O)N3CCCC(C(=O)N4CCN(c5cccc(Cl)c5)CC4)C3)ccc21` (centres undefined): 5.62 µM (active).
With `O=C(c1cccc(Cl)c1)N1CCN(Cc2ccccc2)CC1`, the Potency result is “inactive”.
`Cc1cc(C)c(C#N)c(N2CCC(C(N)=O)CC2)n1`: the Potency entry is “inactive”.
`COc1ccccc1CNc1nc(-c2c(C)noc2C)nc2ccccc12`: the Potency entry was “inactive”.
On to `Cc1ccc(SCCC(=O)NCc2ccccn2)cc1`, for which the Potency is 8.91 µM (active).
On to `O=C(OCC(=O)N1CCN(C(=O)c2ccco2)CC1)c1cccc(O)c1`, for which the Potency entry is “inactive”.
Same read-out and setting: next, `O=C(Nc1nncs1)c1cccc(S(=O)(=O)N2CCCCC2)c1`: “inactive”.
Still for that read-out and setting: next, `COc1ccc(-n2cc(-c3ccccc3)c3c(=S)nc[nH]c32)cc1`: 0.501 µM (active); `Cc1c(NC(=O)Nc2cccc([N+](=O)[O-])c2)c(=O)n(-c2ccccc2)n1C`: “inactive”.
For the compound `Cc1onc(-c2c(Cl)cccc2Cl)c1C(=O)NNC(=O)c1c(-c2c(Cl)cccc2Cl)noc1C`, the Potency entry is “inactive”.
Same read-out and setting: the result for `COc1ccccc1/C=C/C(=O)NC1CC2CCC1C2` (centres undefined) reads “inactive”; that for `CC(=O)Oc1cccc(C(=O)Nc2ccccc2NC(=O)c2cccc(OC(C)=O)c2)c1`, “inactive”.
Take `O=C(Nc1ccccc1C(F)(F)F)N1CCCC1c1cccnc1` (centres undefined): the Potency entry was “inactive”.
On the same count and under the same terms, next, `CCOc1ccccc1-c1nc(CN2CCC(C(=O)N3CCOCC3)CC2)c(C)o1`: “inactive”; `COc1ccccc1-n1cn[nH]c1=S`: “inactive”.
Still for that read-out and setting: next, `Cc1ccc(-c2c3c(=O)n(C)c(=O)n(C)c3cn2-c2ccccc2O)cc1`: “inactive”.
Take `Cc1cc(-c2n[nH]c(=S)n2/N=C/C(Br)=C/c2ccccc2)n[nH]1`: the Potency was 12.6 µM (active).
On the same count and under the same terms, next, `COCCCNC(=O)c1c(F)c(F)c(F)c(F)c1F`: “inactive”; `NS(=O)(=O)c1cccc(NC(=O)CC23CC4CC(CC(Br)(C4)C2)C3)c1`: “inactive”.
On to `COc1ccc(C(=O)c2c(C)c(CCC#N)n3ccccc23)c(OC)c1`, for which the Potency entry is “inactive”.
Still for that read-out and setting: the result for `Cc1ccc(CNC(=O)Cn2cnc(S(=O)(=O)N3CCCCC3)c2)o1` reads “inactive”.
